# Assay results: article PMC11062922 (Nature Chemical Biology, 2023)
# Read-outs that look alike come from different tables or passages of the source.
# Legend:
# Design in all cases: species or system human, MV4-11 + K-562 + COLO205 + SK-N-BE2 + OVCAR-8
# [1] = test system: ABL1; settings: read-out: apparent Kd, compound concentrations: 100 nM and 1000 nM (sheet 'Samples'), n = 1
# [2] = test system: ABL2; settings: read-out: apparent Kd, compound concentrations: 100 nM and 1000 nM (sheet 'Samples'), n = 1
# [3] = test system: EPHA2; settings: read-out: apparent Kd, compound concentrations: 100 nM and 1000 nM (sheet 'Samples'), n = 1
# [4] = test system: HCK; settings: read-out: apparent Kd, compound concentrations: 100 nM and 1000 nM (sheet 'Samples'), n = 1
# [5] = test system: PHKG2; settings: read-out: apparent Kd, compound concentrations: 100 nM and 1000 nM (sheet 'Samples'), n = 1
# [6] = test system: PRKX; settings: read-out: apparent Kd, compound concentrations: 100 nM and 1000 nM (sheet 'Samples'), n = 1
# [7] = test system: PTK6; settings: read-out: apparent Kd, compound concentrations: 100 nM and 1000 nM (sheet 'Samples'), n = 1
# [8] = test system: SRC; settings: read-out: apparent Kd, compound concentrations: 100 nM and 1000 nM (sheet 'Samples'), n = 1
# [9] = test system: YES1; settings: read-out: apparent Kd, compound concentrations: 100 nM and 1000 nM (sheet 'Samples'), n = 1
# [10] = test system: ADCK1; settings: read-out: apparent Kd, compound concentrations: 100 nM and 1000 nM (sheet 'Samples'), n = 1
# [11] = test system: CDK17; settings: read-out: apparent Kd, compound concentrations: 100 nM and 1000 nM (sheet 'Samples'), n = 1
# [12] = test system: CSNK1A1; settings: read-out: apparent Kd, compound concentrations: 100 nM and 1000 nM (sheet 'Samples'), n = 1
# [13] = test system: CSNK1E; settings: read-out: apparent Kd, compound concentrations: 100 nM and 1000 nM (sheet 'Samples'), n = 1
# [14] = test system: MAPK8; settings: read-out: apparent Kd, compound concentrations: 100 nM and 1000 nM (sheet 'Samples'), n = 1
# [15] = test system: RIOK2; settings: read-out: apparent Kd, compound concentrations: 100 nM and 1000 nM (sheet 'Samples'), n = 1
# [16] = test system: ROCK2; settings: read-out: apparent Kd, compound concentrations: 100 nM and 1000 nM (sheet 'Samples'), n = 1
# [17] = test system: STK16; settings: read-out: apparent Kd, compound concentrations: 100 nM and 1000 nM (sheet 'Samples'), n = 1
# [18] = test system: STK3; settings: read-out: apparent Kd, compound concentrations: 100 nM and 1000 nM (sheet 'Samples'), n = 1
# [19] = test system: MAPK10; settings: read-out: apparent Kd; compound concentrations: 100 nM and 1000 nM (sheet 'Samples'), CATDS: 5.7634861461912698E-2; n = 1
# [20] = test system: TNIK; settings: read-out: apparent Kd; compound concentrations: 100 nM and 1000 nM (sheet 'Samples'), CATDS: 6.517178775647E-3; n = 1
compound,measurement,setting,value
O=C1N=C(NCCc2ccc(Cl)cc2)S/C1=C\c1ccc2ncccc2c1 [RO4498479-000],potency estimated from few doses,[1]; CATDS: 1.01576334348417E-2,536 nM
same,potency estimated from few doses,[2]; CATDS: 1.7069961948359198E-2,201 nM
same,potency estimated from few doses,[3]; CATDS: 1.41311052368837E-2,277 nM
same,potency estimated from few doses,[4]; CATDS: 1.17279601666646E-2,393 nM
same,potency estimated from few doses,[5]; CATDS: 8.2148610451916008E-3,932 nM
same,potency estimated from few doses,[6]; CATDS: 9.1029786610764794E-3,700 nM
same,potency estimated from few doses,[7]; CATDS: 1.2314432114231401E-2,357 nM
same,potency estimated from few doses,[8]; CATDS: 1.16822109686501E-2,396 nM
same,potency estimated from few doses,[9]; CATDS: 1.22768983688542E-2,359 nM
Cn1ncc2c(N)ncnc21 [SKF-18267],potency estimated from few doses,[1]; CATDS: 4.5890401321851898E-3,972 nM
same,potency estimated from few doses,[2]; CATDS: 5.0197498438992799E-3,808 nM
same,potency estimated from few doses,[10]; CATDS: 5.0791005267813499E-3,789 nM
same,potency estimated from few doses,[11]; CATDS: 5.1710144175889199E-3,762 nM
same,potency estimated from few doses,[12]; CATDS: 5.1324512690416697E-3,773 nM
same,potency estimated from few doses,[13]; CATDS: 4.2831601683339304E-3,1130 nM
same,potency estimated from few doses,[3]; CATDS: 6.1597951567788304E-3,555 nM
same,potency estimated from few doses,[4]; CATDS: 4.5358126876330496E-3,997 nM
same,potency estimated from few doses,[14]; CATDS: 3.9571355950897801E-3,1370 nM
same,potency estimated from few doses,[5]; CATDS: 4.3394023432843602E-3,1100 nM
same,potency estimated from few doses,[7]; CATDS: 4.9971490936353098E-3,815 nM
same,potency estimated from few doses,[15]; CATDS: 5.3875103826164002E-3,705 nM
same,potency estimated from few doses,[16]; CATDS: 4.7820751865343299E-3,891 nM
same,potency estimated from few doses,[8]; CATDS: 7.2051481672215003E-3,429 nM
same,potency estimated from few doses,[17]; CATDS: 4.0331507933998702E-3,1310 nM
same,potency estimated from few doses,[18]; CATDS: 4.2986396089691199E-3,1120 nM
same,potency estimated from few doses,[9]; CATDS: 6.9300225951379104E-3,456 nM
CCn1c(-c2nonc2N)nc2c(C#CCN)ncc(OCCCN)c21.O=C(O)C(F)(F)F [GSK561866B],potency estimated from few doses,[16]; CATDS: 8.7160231406383598E-2,858 nM
COc1cccc2c(-c3ccncc3)c(-c3ccc(F)cc3)nn12 [GW468513X],potency estimated from few doses,[12]; CATDS: 4.67055815056669E-2,666 nM
same,potency estimated from few doses,[13]; CATDS: 8.4108879944504403E-2,140 nM
same,potency estimated from few doses,[19],346 nM
same,potency estimated from few doses,[14]; CATDS: 3.7375924419407701E-2,1750 nM
O=C(O)C(F)(F)F.O=C(O)C(F)(F)F.O=c1[nH]ccc2nc(N[C@@H]3CCCNC3)nc(Nc3ccc(S(=O)(=O)N4CCOCC4)cc3)c12.O=c1[nH]ccc2nc(N[C@@H]3CCCNC3)nc(Nc3ccc(S(=O)(=O)N4CCOCC4)cc3)c12 [GSK2177277A],potency estimated from few doses,[11]; CATDS: 6.5557639532583699E-3,1380 nM
same,potency estimated from few doses,[12]; CATDS: 1.2484395279946501E-2,150 nM
same,potency estimated from few doses,[13]; CATDS: 1.0000373505011199E-2,274 nM
same,potency estimated from few doses,[4]; CATDS: 6.5481840851314196E-3,1390 nM
same,potency estimated from few doses,[5]; CATDS: 8.6754793941291007E-3,430 nM
same,potency estimated from few doses,[6]; CATDS: 7.1625839917235003E-3,897 nM
same,potency estimated from few doses,[15]; CATDS: 6.0080792942577401E-3,2350 nM
same,potency estimated from few doses,[16]; CATDS: 8.2952674328971108E-3,503 nM
same,potency estimated from few doses,[17]; CATDS: 8.3784020222335102E-3,485 nM
same,potency estimated from few doses,[18]; CATDS: 4.2815354509816599E-2,14.4 nM
same,potency estimated from few doses,[20],1420 nM
Cc1n[nH]c2cc(Nc3ccnc(Nc4cccc(CN5CCOCC5)c4)n3)ccc12 [GW682569X],potency estimated from few doses,[10]; CATDS: 0.121280285214534,760 nM
same,potency estimated from few doses,[14]; CATDS: 8.8519756402374403E-2,1870 nM
